Compounds with a hit are over-represented: about 8.8% of the library has one in this group of screens.
KB-3-1 cytotox: kills parental KB-3-1 adenocarcinoma cells | KB-3-1 viability, CellTiter-Glo ATP luminescence, 72 h | Potency, µM (highest dose often 46.1 µM), actives largely listed as cytotoxic | 400,000 tested, 1.4% active; further: potency means the concentration at half of the fitted maximal effect; nearly all actives have a fitted effect of over 60% in size
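Cells are dispensed, compounds pinned in, plates held at 37 °C for 72 h, then CellTiter-Glo is added and luminescence read after 10 minutes. Cell line: parental KB-3-1 in phenol-red-free DMEM, 10% FBS.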
IL-1B inflam inh: inhibitors of inflammasome signaling (IL-1 beta secretion) | THP-1 LPS/ATP IL-1B secretion, AlphaLISA, 16 h; hits give low values | activity change, % at 57.5 µM | 360,000 tested, 4.7% active | AID 743279; in the data active means activity change below about -50%; inconclusive means mostly about -30% to -49%
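Secreted IL-1B measured by AlphaLISA bead assay after 16 h compound exposure of THP-1 cells; compounds (final up to 57.5 uM) added 1 h before LPS (250 ng/mL) and ATP (1.25 mM) stimulation; lower signal means less secretion.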
HT1080-NT tox: kills 2HG-producing HT-1080-NT fibrosarcoma cells; HT-1080-NT fibrosarcoma viability, CellTiter-Glo ATP luminescence, 48 h; Potency, µM (doses to about 46.1 µM), without a hit: at the top dose activity, negative = less viability, most hits filed as cytotoxic; 360,000 tested, 1.6% active;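 further: NT is the 2HG producing partner of a matched IDH1 knockdown line; potency means the concentration at half of the fitted maximal effect; 0% = DMSO-treated cells and -100% = media-only wells without cells; nearly all actives have a fitted effect of over 55% in size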
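HT-1080-NT; 750 cells/well; 5% FBS RPMI; 48 h compound, 37 degrees C; CellTiter-Glo luminescence; curve fitting and curve-class assignment.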
KB-V1 cytotox: KB-V1 MDR subline cytotoxicity; KB-V1 MDR cells viability, CellTiter-Glo, 72 h; Potency, µM (doses to about 46.1 µM), usual class: cytotoxic; 400,000 tested, 3.4% active; further: potency means the concentration at half of the fitted maximal effect; nearly all actives have a fitted effect of over 60% in size
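Compound-treated KB-V1 multidrug-resistant cells, 72 h, 37 degrees C; viability by CellTiter-Glo. Fitted qHTS curves give the values.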
HT1080 IDH1KD tx: kills HT-1080 cells with IDH1 knockdown | HT-1080 IDH1 knockdown viability, ATP luminescence, 48 h | Potency, µM (highest dose often 46.1 µM), inactives show top-dose activity, negative = toxicity, actives largely listed as cytotoxic | 360,000 tested, 2% active;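 further: potency means the concentration at half of the fitted maximal effect; 0% = DMSO wells and -100% = cell-free medium wells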
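% activity derives from luminescence (CellTiter-Glo), normalised to DMSO and no-cell wells. HT-1080-IDH1KD cells, 750/well, had 48 h compound exposure at 37 °C.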
* = called active by the depositor; i = inactive; ? = inconclusive; . = no result given; ! = a repeat was not active. Unless noted, the call rests on the fitted dose curve; in most records, active means well fitted curve in the direction sought with a large enough effect; inconclusive means small, poorly fitted or top-dose-only effect, or another doubt; inactive means no such curve, though single readings can be large; an effect the other way counts as inactive or inconclusive. Unless noted, on the % scale 0 is the no-effect control and ±100 the full control effect.

SMILES | KB-3-1 cytotox | IL-1B inflam inh | HT1080-NT tox | KB-V1 cytotox | HT1080 IDH1KD tx
Cc1ccc(C(O)c2ncc(-c3ccccc3Cl)[nH]2)cc1 (stereo unspecified) | i | 9.4 | 17.3% | i | 9.5%
Cc1ccc2nc(NC(=O)CSc3nc4c(c(=O)n3C)SC(C)C4)sc2c1 (stereo unspecified) | i | -56.3* | -22.7% | i | -26.0%
CCC(CC)NC(=O)C1CC(=O)N(CCc2ccc(F)cc2)C1 (stereo unspecified) | i | -11.1 | 0.2% | i | 1.2%
Cc1cccc(OCCn2c(CCNC(=O)C3CCCCC3)nc3ccccc32)c1 | i | . | . | i | .
Cc1ccc(S(C)(=O)=NS(=O)(=O)c2cccc3nsnc23)cc1 (stereo unspecified) | i | -53.2* | -0.1% | i | 3.9%
O=C(O)COc1ccc(/C=C/c2nc(-c3ccccc3O)n[nH]2)cc1 | i | 2.1 | 4.0% | i | 12.3%
COc1ccc(/C=C/C(=O)c2ccc(NC(=O)c3cccs3)cc2)cc1OC | i | -65.8* | ? | 20.6µM* | -26.2%
COc1ccc(S(=O)(=O)n2nc(-c3ccc(Cl)cc3)cc2N)cc1 | ? | -11.5 | 18.4µM* | i | 18.4µM*
COC1CCN(C(=O)c2ccc3oc(Cc4ccc(Cl)cc4)nc3c2)CC1 | i | 17.0 | -3.3% | i | 0.1%
COc1ccc(/C=C/c2nc(-c3ccccc3O)n[nH]2)cc1OC | i | -99.2* | 3.5% | i | 3.6%
CC1(O)C(c2ccccc2)=Nc2ccccc21 (stereo unspecified) | i | 29.8 | -14.5% | i | -13.9%
Cc1ccccc1CS(=O)(=O)c1ccc(C(=O)N2CCC(C)CC2)cc1[N+](=O)[O-] | i | -17.9 | 13.5% | i | 5.8%
Cc1ccc(N(CC(=O)NCc2ccc(F)cc2)C(=O)c2ccco2)cc1C | i | -11.6 | -11.6% | ? | -7.7%
Cc1ncc(COCc2ccccc2)c(CO)c1OCc1ccccc1 | i | -1.4 | 7.2% | 18.4µM* | 6.5%
CCc1ccc2nc(N(CCN(C)C)C(=O)c3ccc4ncsc4c3)sc2c1 | i | -75.8* | -27.3% | i | -1.0%
O=c1[nH]c(SCc2nc3c(cnn3-c3ccccc3)c(=O)[nH]2)nc2ccccc12 | 2.06µM* | 4.9 | -21.0% | ? | ?
S=C1Cc2ccccc2N1 | 5.8µM* | -101.4* | 4.61µM* | ? | 5.17µM*
COc1cc(Br)cc(CN2CCN(C/C=C/c3ccccc3)CC2)c1O | i | -15.8 | -13.0% | i | ?
COc1ccc(C2=Nc3ccccc3N(C(=O)c3ccc4ncccc4c3)C2C(=O)NC2CCCC2)cc1 (stereo unspecified) | i | -6.1 | ? | ? | ?
Cc1cccc(-c2cc(C(=O)NCc3ccccn3)c3ccccc3n2)c1 | i | -22.6 | -4.2% | 5.8µM* | 6.6%
Cc1ccc(C)c(Nc2nc3c(S(=O)(=O)c4ccc(Br)cc4)nnn3c3ccsc23)c1 | i | . | . | i | .
O=C(NN=C(c1ccccc1)c1ccccn1)c1ccccc1 | ? | -98.7* | -19.9% | ? | ?
COc1ccc2nc(SCC(=O)N3CC(=O)Nc4ccccc43)c(C#N)cc2c1 | 2.59µM* | ? | ? | ? | ?
COc1cc(CCC(=O)Nc2nnc(C)s2)cc(OC)c1OC | ? | 21.9 | 6.51µM* | ? | 7.31µM*
CCN1/C(=C/c2sc(-c3ccccc3C)c[n+]2C)Sc2ccccc21 | 0.411µM* | -99.0* | 2.06µM* | ? | 2.06µM*
SMILES | KB-3-1 cytotox | IL-1B inflam inh | HT1080-NT tox | KB-V1 cytotox | HT1080 IDH1KD tx
COC(=O)c1ccccc1NC(=O)Cn1nnc(-c2ccc(OC)cc2)n1 | i | 11.3 | 15.3% | 14.6µM*! | 4.8%
Clc1ccc(-c2noc3ncnc(NCCc4ccccc4)c23)cc1 | i | . | . | i | .
Cc1ccccc1NC(=O)Cn1nnc(-c2ccc(CN3CCC(C)CC3)cc2)n1 | i | -7.8 | -6.6% | ? | 0.3%
CC1CCN(Cc2c(C(=O)N/N=C/c3ccc(C(F)(F)F)cc3)nnn2-c2nonc2N)CC1 | i | -4.9 | ? | i | 25.9µM*
COC(=O)Nc1sc2c(c1C(=O)NC1CC1)CCCCCC2 | i | 3.9 | 4.9% | 23.1µM* | -9.3%
COc1cc(/C=C2\C(=O)ON=C2c2ccccc2)cc(Cl)c1O | ? | -14.8 | ? | ? | ?
CN(C)NC(=S)Nc1cccc(C(F)(F)F)c1 | i | . | 12.3% | i | 3.4%
O=S1(=O)C=C(Sc2nc3ccccc3s2)c2ccccc21 | 2.31µM* | -66.3* | 2.31µM* | ? | 2.59µM*
Cc1[nH]c2ccccc2c1C(=O)COC(=O)c1c(-c2ccccc2Cl)noc1C | i | ? | -26.8% | i | -26.7%
Cc1n[nH]c(=S)n1/N=C/c1ccccc1OCc1ccc(Cl)cc1 | ? | 15.2 | -9.1% | 11.6µM* | -1.3%
COc1ccc(-c2ccc3c(=O)cc(-c4ccsc4)oc3c2)cn1 | i | -3.8 | -11.3% | i | 5.9%
Cc1cccc(Cn2cc(/C=C/[N+](=O)[O-])c3ccccc32)c1 | ? | -67.5* | ? | i | 23.1µM*
CCc1noc(C)c1C(=O)Nc1ccc(C)c(S(=O)(=O)N2CCCCCC2)c1 | i | 6.0 | -4.4% | 7.31µM* | -16.4%
COCCCNC(=O)C[C@@H]1C[C@@]2(C(=O)OC)CCCCC=C2N(Cc2ccco2)C1=O | i | 10.3 | 1.8% | i | 6.9%
COc1cc(CNCc2cccs2)ccc1OCc1ccccc1 | i | -22.4 | ? | i | 0.0%
COc1ccc(-n2nc3c(N4CCC(C(=O)NCCc5ccccc5C)CC4)nnc(C)c3c2C)cc1 | i | -82.8* | -1.2% | i | -10.8%
CC(=O)Nc1nc(C)c(-c2csc(Nc3ccc(O)cc3)n2)s1 | 8.2µM* | -88.4* | ? | i | 18.4µM*
NC(=O)c1nsc(C(=O)N(c2cccc(F)c2)C(C(=O)NC2CCCC2)c2ccc(O)cc2)c1N (stereo unspecified) | i | 5.8 | -23.0% | i | -7.3%

Bioassay records from PubChem BioAssay.
